Compound activity deposited in PubChem by The Scripps Research Institute Molecular Screening Center.
PME-1 primary: blocks human protein phosphatase methylesterase 1 | Q9Y570 | AID 2130 | recombinant PME-1, FP-Rh probe fluorescence polarization | 320,000 tested, 0.53% active | inhibition, % at 5.9 µM;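 active means inhibition above the campaign mean of all compounds plus 3 SD, cut at about 26% in these data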;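 further: competitive labeling of PME-1 active site by serine hydrolase directed probe; 0% = PME-1 with DMSO and 100% = wells lacking PME-1 enzyme; inhibitors block probe labeling so polarization falls and inhibition rises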
Target sequence (Q9Y570 whole entry, looked up): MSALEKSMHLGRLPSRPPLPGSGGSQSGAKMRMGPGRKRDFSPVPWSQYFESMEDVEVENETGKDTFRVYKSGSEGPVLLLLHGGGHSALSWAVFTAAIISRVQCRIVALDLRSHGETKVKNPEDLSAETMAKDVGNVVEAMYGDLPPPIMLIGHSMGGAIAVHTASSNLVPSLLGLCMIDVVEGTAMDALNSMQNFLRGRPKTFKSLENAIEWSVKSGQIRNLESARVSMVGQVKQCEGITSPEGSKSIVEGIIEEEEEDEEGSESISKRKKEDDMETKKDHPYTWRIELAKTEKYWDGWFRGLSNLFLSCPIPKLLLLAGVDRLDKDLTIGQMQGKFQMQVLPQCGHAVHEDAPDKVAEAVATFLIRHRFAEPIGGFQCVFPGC
PAFAH2 inh: PAFAH2 (human) inhibition | 340,000 tested, 0.99% active | Q99487 | recombinant PAFAH2, FP-rhodamine activity probe, fluorescence polarization | inhibition, % at 3.39 µM;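 active means inhibition above the mean over all tested compounds plus 3 SD, cut at about 30% in these data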;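 further: inhibitors block probe labeling of enzyme so polarization drops; 0% = enzyme with DMSO and 100% = wells lacking PAFAH2 protein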
pPAFAH FP inh: pPAFAH (human) enzyme inhibition; Q13093; recombinant pPAFAH, FP-rhodamine probe fluorescence polarization; inhibition, % at 3.39 µM; 330,000 tested, 1.5% active;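 active means inhibition above the mean inhibition across the screen plus 3 SD, cut at about 25% in these data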;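 further: inhibitors block binding of the rhodamine activity-based probe so polarization drops; 0% = enzyme with DMSO and 100% = wells lacking pPAFAH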
PAFAH1B3 inh: PAFAH1B3 (human) inhibition; Q15102; recombinant PAFAH1B3, FP-rhodamine probe, fluorescence polarization; inhibition, % at 3.39 µM; 340,000 tested, 0.28% active; AID 492972;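 active means inhibition above the screen-wide average of all tested compounds plus 3 SD, cut at about 25% in these data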;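 further: 0% = enzyme with DMSO only and 100% = wells lacking PAFAH1B3 protein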
Target sequence (Q15102 whole entry, looked up): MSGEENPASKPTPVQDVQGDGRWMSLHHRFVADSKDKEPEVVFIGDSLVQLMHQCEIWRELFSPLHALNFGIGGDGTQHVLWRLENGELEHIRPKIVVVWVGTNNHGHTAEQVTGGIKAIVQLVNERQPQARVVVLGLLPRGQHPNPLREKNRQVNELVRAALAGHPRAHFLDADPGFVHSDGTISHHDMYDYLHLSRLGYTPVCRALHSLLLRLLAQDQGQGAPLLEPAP
PAFAH1B2 inh: inhibitors of human PAFAH1B2 | 340,000 tested, 1.2% active | P68402 | inhibition, % at 3.39 µM | recombinant PAFAH1B2, FP-rhodamine activity probe, fluorescence polarization;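 active means inhibition above the mean of all tested compounds plus 3 SD, cut at about 24% in these data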;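 further: 0% = enzyme with DMSO and 100% = wells lacking PAFAH1B2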
Fam108B inh: Fam108B inhibition, counter-screen for RBBP9 inhibitors; 300,000 tested, 0.33% active; inhibition, % at 9.51 µM; recombinant Fam108B, FP-Rh probe fluorescence polarization; AID 1947;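 active means inhibition above the screen mean inhibition plus 3 SD, computed separately per campaign, cut at about 18% in these data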;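 further: inhibitors lower polarization as less probe binds the enzyme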
The depositor's hits bear a star. The list is not random: actives were taken first. Their share in the collection is about 2.9%.

What do the screens show for `COc1cccc(-c2nnc(SCCC(=O)O)n2C)c1`?
PME-1 primary: 1; PAFAH2 inh: 0; pPAFAH FP inh: 4; PAFAH1B3 inh: 7; PAFAH1B2 inh: 5; Fam108B inh: 9

What do the screens show for `CC(C)C(=O)Nc1ccc(NC(=O)c2cccc(F)c2)cn1`?
PME-1 primary: -6; PAFAH2 inh: 12; pPAFAH FP inh: 0; PAFAH1B3 inh: 1; PAFAH1B2 inh: -2; Fam108B inh: -1

What do the screens show for `CCN(CC)c1ccc(NC(=O)CN(C)Cc2cccs2)cc1`?
PME-1 primary: 10; PAFAH2 inh: 7; pPAFAH FP inh: 26*; PAFAH1B3 inh: 6; PAFAH1B2 inh: 4; Fam108B inh: 1

How did Cc1cc2[nH]c(=O)c(=O)[nH]c2cc1S(=O)(=O)N1CCC(C)CC1 do in these assays?
PME-1 primary: -6; PAFAH2 inh: 3; pPAFAH FP inh: 5; PAFAH1B3 inh: 7; PAFAH1B2 inh: 25*; Fam108B inh: 0

What do the screens show for `CCCCCCCCC[n+]1cccc2c3ccccc3ccc21`?
PME-1 primary: -8; PAFAH2 inh: -2; pPAFAH FP inh: 7; PAFAH1B3 inh: -1; PAFAH1B2 inh: 2; Fam108B inh: 3

Results for CC(C)NC(=O)NC(=O)COC(=O)c1ccc(S(=O)(=O)Nc2ccccc2)cc1 ?
PME-1 primary: 6; PAFAH2 inh: 10; pPAFAH FP inh: 25*; PAFAH1B3 inh: 6; PAFAH1B2 inh: 1; Fam108B inh: -5

What do the screens show for `CCCCn1c(=O)n(CC(=O)Nc2ccc(C)c(Cl)c2)c(=O)c2c1ncn2Cc1ccco1`?
PME-1 primary: -3; PAFAH2 inh: -9; pPAFAH FP inh: -2; PAFAH1B3 inh: -6; PAFAH1B2 inh: 0; Fam108B inh: -17

What do the screens show for `C[C@H]1COC(=O)[C@@H](Cc2ccc(F)cc2)CC/C=C/C[C@H](CC(=O)N(CCO)Cc2ccccc2)C(=O)N1`?
PAFAH2 inh: -7; pPAFAH FP inh: 1; PAFAH1B3 inh: -2; PAFAH1B2 inh: 25*

Results for O=C(Nc1ccc2c(c1)CCC2)Nc1ccc2c(c1)OCO2 ?
PME-1 primary: 4; PAFAH2 inh: 2; pPAFAH FP inh: 25*; PAFAH1B3 inh: 7; PAFAH1B2 inh: 2; Fam108B inh: -1

What do the screens show for `CC(C)(C)OC(=O)[C@H]1[C@H](c2ccc([N+](=O)[O-])cc2)C2(C(=O)c3ccccc3C2=O)C2c3ccccc3C=NN21` (stereo partly drawn)?
PME-1 primary: 3; PAFAH2 inh: 7; pPAFAH FP inh: 11; PAFAH1B3 inh: 2; PAFAH1B2 inh: 84*; Fam108B inh: 6

How did COc1cc(-c2nc3c[n+](CC(=O)c4ccccc4)ccc3n2C)cc(OC)c1OC do in these assays?
PME-1 primary: 7; PAFAH2 inh: 5; pPAFAH FP inh: 1; PAFAH1B3 inh: 8; PAFAH1B2 inh: -4; Fam108B inh: 1

Results for CCOC(=O)c1[nH]c2ccccc2c1NC(C)=O ?
PME-1 primary: 3; PAFAH2 inh: 1; pPAFAH FP inh: -1; PAFAH1B3 inh: 0; PAFAH1B2 inh: 12; Fam108B inh: 2

How did N#Cc1ccc(OCC(=O)NCCN2CCOCC2)cc1 do in these assays?
PME-1 primary: 4; PAFAH2 inh: 8; pPAFAH FP inh: -1; PAFAH1B3 inh: 8; PAFAH1B2 inh: 1

Results for O=C(C[n+]1cnn(CC(=O)c2ccc(Cl)cc2Cl)c1)c1ccc([N+](=O)[O-])cc1 ?
PME-1 primary: 9; PAFAH2 inh: -6; pPAFAH FP inh: 25*; PAFAH1B3 inh: 7; PAFAH1B2 inh: -2; Fam108B inh: 4

What do the screens show for `COc1ccc(-n2c(C)cc(/C=C3\SC(=S)NC3=O)c2C)cc1`?
PME-1 primary: 1; PAFAH2 inh: 7; pPAFAH FP inh: 16; PAFAH1B3 inh: 6; PAFAH1B2 inh: 1; Fam108B inh: 0

How did CCN1CCN(C(c2cccs2)C(C)NC(=O)c2cccc(OC)c2)CC1 (stereo not drawn) do in these assays?
PME-1 primary: -2; PAFAH2 inh: -4; pPAFAH FP inh: 6; PAFAH1B3 inh: 2; PAFAH1B2 inh: 4; Fam108B inh: -3

Results for CCC(NC(=S)NCc1ccc(F)cc1)c1ccc(C(C)C)cc1 (stereo not drawn) ?
PME-1 primary: -3; PAFAH2 inh: -7; pPAFAH FP inh: -5; PAFAH1B3 inh: -9; PAFAH1B2 inh: 29*; Fam108B inh: -15

How did Cc1ccccc1-n1c(C)cc(/C=C(\C#N)C(=O)NCC2CCCO2)c1C (stereo not drawn) do in these assays?
PME-1 primary: -6; PAFAH2 inh: 0; pPAFAH FP inh: 26*; PAFAH1B3 inh: -1; PAFAH1B2 inh: 1; Fam108B inh: -2

Results for CCOc1ccc2nc(SCC(=O)NC(=O)NCc3ccco3)sc2c1 ?
PME-1 primary: -6; PAFAH2 inh: -5; pPAFAH FP inh: 26*; PAFAH1B3 inh: 6; PAFAH1B2 inh: -20; Fam108B inh: -9

What do the screens show for `CC(=O)Nc1ccc(C(=O)OCc2ccc(Br)cc2)cc1`?
PME-1 primary: -3; PAFAH2 inh: 34*; pPAFAH FP inh: 0; PAFAH1B3 inh: 1; PAFAH1B2 inh: 26*; Fam108B inh: -3

How did CCOc1ccc(C(=O)Nc2ccc(-c3cc4ccccc4oc3=O)c(C)c2)cc1[N+](=O)[O-] do in these assays?
PME-1 primary: -22; PAFAH2 inh: 1; pPAFAH FP inh: -4; PAFAH1B3 inh: -16; PAFAH1B2 inh: -6; Fam108B inh: -18

How did COc1ccc(/C=N/NC(=O)c2ccoc2C)cc1COc1c(C)cccc1C do in these assays?
PME-1 primary: -21; PAFAH2 inh: -13; pPAFAH FP inh: 1; PAFAH1B3 inh: -3; PAFAH1B2 inh: 1; Fam108B inh: -16

Results for O=C1CN(O)C=C2N=c3ccccc3=C2N1c1ccc([N+](=O)[O-])cc1 ?
PME-1 primary: 2; PAFAH2 inh: 4; pPAFAH FP inh: -1; PAFAH1B3 inh: 14; PAFAH1B2 inh: 3; Fam108B inh: 3

What do the screens show for `CC(=O)N(/N=C1\Sc2ccccc2C1=O)c1ccc(C)cc1C`?
PME-1 primary: -8; PAFAH2 inh: -5; pPAFAH FP inh: 22; PAFAH1B3 inh: 22; PAFAH1B2 inh: 1; Fam108B inh: -1

Results for Oc1c(Cl)cc(CN2CCOCC2)c2cccnc12 ?
PME-1 primary: 1; PAFAH2 inh: 7; pPAFAH FP inh: 28*; PAFAH1B3 inh: 8; PAFAH1B2 inh: 5

Results for O=C(C[C@@H]1C/C=C\C[C@@H](Cc2ccc(F)cc2)C(=O)OC[C@@H](Cc2c[nH]c3ccccc23)NC1=O)NCCO ?
PAFAH2 inh: 3; pPAFAH FP inh: 25*; PAFAH1B3 inh: 6; PAFAH1B2 inh: 21

What do the screens show for `COc1ccc(-c2cc3cc(C(=O)O)ccn3c2C(=O)c2ccccc2)cc1`?
PME-1 primary: 4; PAFAH2 inh: 4; pPAFAH FP inh: 10; PAFAH1B3 inh: 2; PAFAH1B2 inh: 13; Fam108B inh: 0

How did Nc1ncnc2nc(SCCC(=O)O)[nH]c12 do in these assays?
PME-1 primary: -5; PAFAH2 inh: -2; pPAFAH FP inh: 8; PAFAH1B3 inh: 4; PAFAH1B2 inh: 3; Fam108B inh: -2

What do the screens show for `Cn1cccc1/C=N/NC(=O)c1ccccn1`?
PME-1 primary: 1; PAFAH2 inh: 2; pPAFAH FP inh: 4; PAFAH1B3 inh: 4; PAFAH1B2 inh: 4; Fam108B inh: 2
